Results from PubChem BioAssay.
Activity calls are given as the source filed them.

Key:
[1] = system: PRMT1 (protein arginine N-methyltransferase 1); test: PRMT1 binders on small-molecule microarrays, primary screen, biochemical, small-molecule microarray, 635 nm fluorescence (AID 1088); conditions: small-molecule microarray binding, higher = more signal;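 also: binding of Prmt1 protein to compounds spotted on small-molecule microarray slides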
[2] = yeast growth modulation, basal conditions, primary screen, YJM789 clinical isolate, OD600, 24 h (AID 1089);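 also: growth of clinical yeast isolate S. cerevisiae YJM 789 seeded 1000 cells per well; test concentration not given here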; conditions: S. cerevisiae YJM789 growth, higher = more signal, called active from +8 up or from −8 down
[3] = fission yeast growth modulation, primary screen, strain 972, OD600, 24 h, no modulator (AID 1090);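 also: basal condition with compound alone and no growth modifier present; test concentration not given here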; conditions: S. pombe 972 growth, higher = more signal, called active from +8 up or from −8 down
[4] = S. cerevisiae growth modulation with rapamycin, primary screen, strain BY4716, OD600, 96 h (AID 1091); conditions: higher = more signal, called active from +8 up or from −8 down; also: test concentration not given here
[5] = biological target: Torsin-1A-interacting protein 2 (Homo sapiens) (UniProt Q8NFQ8); test: LULL1 binders on small-molecule microarray, primary screen, cell lysate, human LULL1 lysate, 635/667 nm fluorescence (AID 1092); conditions: hLULL1 lysate binding, 635 nm fluorescence, higher = more signal;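 also: probe is lysate of COS7 cells overexpressing human LULL1; score merges per-feature 667 nm fluorescence with signal-to-noise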
Torsin-1A-interacting protein 2 (Homo sapiens), sequence (Q8NFQ8 whole entry, looked up): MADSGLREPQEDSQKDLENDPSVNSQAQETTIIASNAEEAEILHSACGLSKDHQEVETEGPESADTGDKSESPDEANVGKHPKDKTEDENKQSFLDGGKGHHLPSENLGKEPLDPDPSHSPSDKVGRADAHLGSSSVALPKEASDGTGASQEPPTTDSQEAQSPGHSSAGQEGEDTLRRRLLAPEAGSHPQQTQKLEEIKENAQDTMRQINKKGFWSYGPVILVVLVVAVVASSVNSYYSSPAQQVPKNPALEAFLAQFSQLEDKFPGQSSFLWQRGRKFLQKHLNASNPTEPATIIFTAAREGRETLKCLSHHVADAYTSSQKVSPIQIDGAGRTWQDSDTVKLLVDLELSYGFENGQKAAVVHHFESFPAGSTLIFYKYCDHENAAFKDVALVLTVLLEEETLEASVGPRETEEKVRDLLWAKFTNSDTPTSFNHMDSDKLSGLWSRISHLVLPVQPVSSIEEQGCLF

[6] = E. coli growth modulation, two-sided OD650, primary screen, E. coli filamentation project, strain DRC41, 24 h (AID 1093); conditions: OD650, 24 h, higher = more signal, called active from +8 up or from −8 down;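 also: MC1000 strain lacking acrAB efflux and sulA so SOS filamentation is blocked; test concentration not given here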
[7] = small-molecule microarray binders of probe aLefty2, primary screen, biochemical, biotinylated probe, 635/667 nm fluorescence (AID 1094); conditions: higher = more signal;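 also: score merges spot fluorescence near 667 nm with spot signal-to-noise ratio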
[8] = system: Noggin (protein binding on small-molecule microarray); test: Noggin binders on small-molecule microarray, primary screen, biochemical, 635/667 nm fluorescence (AID 1095); conditions: 635 nm fluorescence, higher = more signal;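 also: score merges 667 nm feature fluorescence with signal to noise over triplicate slides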
[9] = biological target: Neurogenic locus notch homolog protein 3 (Homo sapiens) (UniProt Q9UM47); test: NOTCH3 binders on small-molecule microarray, primary screen, biochemical, 635/667 nm fluorescence (AID 1096); conditions: NOTCH3 binding, 635 nm fluorescence, higher = more signal
Neurogenic locus notch homolog protein 3 (Homo sapiens), sequence (Q9UM47 whole entry, looked up): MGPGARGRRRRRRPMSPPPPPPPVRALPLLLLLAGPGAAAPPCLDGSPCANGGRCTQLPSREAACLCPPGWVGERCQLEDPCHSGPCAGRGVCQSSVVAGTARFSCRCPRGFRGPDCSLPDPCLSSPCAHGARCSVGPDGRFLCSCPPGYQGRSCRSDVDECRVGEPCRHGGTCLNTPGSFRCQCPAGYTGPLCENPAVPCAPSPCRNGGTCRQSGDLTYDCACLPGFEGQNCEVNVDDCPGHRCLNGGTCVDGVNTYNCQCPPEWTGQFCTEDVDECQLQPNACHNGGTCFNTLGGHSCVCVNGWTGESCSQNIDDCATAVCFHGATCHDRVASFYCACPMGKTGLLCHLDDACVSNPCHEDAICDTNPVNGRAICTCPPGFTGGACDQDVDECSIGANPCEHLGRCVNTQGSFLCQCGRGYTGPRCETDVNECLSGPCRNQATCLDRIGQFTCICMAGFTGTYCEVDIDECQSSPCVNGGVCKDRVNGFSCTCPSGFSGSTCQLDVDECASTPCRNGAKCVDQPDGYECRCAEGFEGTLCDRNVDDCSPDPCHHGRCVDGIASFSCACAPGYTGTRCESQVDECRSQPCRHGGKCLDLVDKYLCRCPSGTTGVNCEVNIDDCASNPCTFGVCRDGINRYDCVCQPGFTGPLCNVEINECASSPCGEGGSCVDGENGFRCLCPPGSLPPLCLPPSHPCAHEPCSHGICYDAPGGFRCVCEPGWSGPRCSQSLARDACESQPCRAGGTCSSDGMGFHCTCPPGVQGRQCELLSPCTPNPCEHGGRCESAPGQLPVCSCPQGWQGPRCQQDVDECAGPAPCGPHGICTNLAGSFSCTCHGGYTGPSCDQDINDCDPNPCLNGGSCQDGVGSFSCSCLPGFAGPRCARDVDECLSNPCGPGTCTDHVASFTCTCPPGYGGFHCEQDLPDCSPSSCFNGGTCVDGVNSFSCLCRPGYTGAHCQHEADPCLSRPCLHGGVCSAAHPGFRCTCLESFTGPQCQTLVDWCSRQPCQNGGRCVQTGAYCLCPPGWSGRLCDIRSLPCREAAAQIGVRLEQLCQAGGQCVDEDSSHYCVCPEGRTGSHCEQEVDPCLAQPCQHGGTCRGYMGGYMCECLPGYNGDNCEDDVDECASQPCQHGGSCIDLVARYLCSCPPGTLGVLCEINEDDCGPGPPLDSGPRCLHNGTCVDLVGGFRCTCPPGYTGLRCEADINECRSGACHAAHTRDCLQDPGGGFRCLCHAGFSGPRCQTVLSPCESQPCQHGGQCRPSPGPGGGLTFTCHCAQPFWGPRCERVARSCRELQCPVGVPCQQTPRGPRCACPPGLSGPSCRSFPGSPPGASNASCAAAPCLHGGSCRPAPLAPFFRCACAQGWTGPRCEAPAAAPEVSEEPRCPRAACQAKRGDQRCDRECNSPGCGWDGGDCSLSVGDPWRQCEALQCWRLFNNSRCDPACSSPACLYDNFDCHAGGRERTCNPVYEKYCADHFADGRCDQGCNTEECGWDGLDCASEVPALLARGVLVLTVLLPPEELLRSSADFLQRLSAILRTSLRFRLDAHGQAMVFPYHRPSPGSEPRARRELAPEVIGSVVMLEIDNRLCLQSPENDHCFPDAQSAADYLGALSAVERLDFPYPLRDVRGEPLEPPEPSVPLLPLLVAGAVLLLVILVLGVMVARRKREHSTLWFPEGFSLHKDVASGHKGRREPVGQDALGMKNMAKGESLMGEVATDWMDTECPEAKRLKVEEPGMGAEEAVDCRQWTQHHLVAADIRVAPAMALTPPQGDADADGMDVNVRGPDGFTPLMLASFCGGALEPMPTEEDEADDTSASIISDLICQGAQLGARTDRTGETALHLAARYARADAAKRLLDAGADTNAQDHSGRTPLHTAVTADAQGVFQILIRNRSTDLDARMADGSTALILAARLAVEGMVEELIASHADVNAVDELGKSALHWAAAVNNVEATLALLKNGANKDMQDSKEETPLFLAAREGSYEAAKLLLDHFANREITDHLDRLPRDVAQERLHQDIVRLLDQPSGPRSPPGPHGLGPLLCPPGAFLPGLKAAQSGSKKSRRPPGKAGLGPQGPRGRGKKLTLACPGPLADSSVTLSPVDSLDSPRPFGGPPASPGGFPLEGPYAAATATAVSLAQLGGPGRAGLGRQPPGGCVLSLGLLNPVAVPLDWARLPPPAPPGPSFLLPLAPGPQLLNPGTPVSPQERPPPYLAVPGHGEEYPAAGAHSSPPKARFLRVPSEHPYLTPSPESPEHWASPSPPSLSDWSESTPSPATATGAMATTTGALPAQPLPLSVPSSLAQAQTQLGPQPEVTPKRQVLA

[10] = small-molecule microarray binders of probe aEGFR, primary screen, biochemical, biotinylated probe, 635/667 nm fluorescence (AID 1097); conditions: higher = more signal;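 also: probe is a biotinylated anti-EGFR antibody binding compounds printed on slides; score combines fluorescence near 667 nm and signal to noise of each spot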
[11] = system: Plasmodium falciparum Sir2 (PF13_0152, Sir2A); test: pfSir2 binders on small-molecule microarrays, primary screen, biochemical, small-molecule microarray, 635 nm fluorescence (AID 1098); conditions: small-molecule microarray binding, fluorescence 635 nm; higher = more signal;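 also: score merges spot fluorescence intensity with its signal-to-noise ratio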
[12] = small-molecule microarray binders of probe aDKK1, primary screen, biochemical, biotinylated probe, 635/667 nm fluorescence (AID 1099); conditions: higher = more signal;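 also: score merges 667nm spot fluorescence with signal to noise across triplicate slides; reference of the scale not given here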
[13] = small-molecule microarray binders of probe aCHRDL2, primary screen, biochemical, biotinylated probe, 635/667 nm fluorescence (AID 1100); conditions: higher = more signal
[14] = splicing luciferase reporter signal modulators, primary screen, spliceosome inhibition project, cell-based, HEK293, splice +/- reporter (AID 1101); conditions: luminescence, 24 h, higher = more signal, called active from +8 up or from −8 down;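 also: HEK293 cells carrying a splicing-competent luciferase reporter gene; test concentration not given here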
[15] = biological target: Fibroblast growth factor 10 (Homo sapiens) (UniProt O15520); test: FGF10 binders on small-molecule microarrays, primary screen, biochemical, small-molecule microarray, 635 nm fluorescence (AID 1102); conditions: FGF10 binding, fluorescence 635 nm, higher = more signal
Fibroblast growth factor 10 (Homo sapiens), sequence (O15520 whole entry, looked up): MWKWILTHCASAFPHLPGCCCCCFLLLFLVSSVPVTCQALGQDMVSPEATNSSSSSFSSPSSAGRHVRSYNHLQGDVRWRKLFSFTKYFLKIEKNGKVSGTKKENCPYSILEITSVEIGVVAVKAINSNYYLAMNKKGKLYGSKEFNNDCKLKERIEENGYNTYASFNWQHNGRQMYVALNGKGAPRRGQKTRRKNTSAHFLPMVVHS

[16] = system: glycogen synthase kinase-3 (GSK3A per assay name; protocol says GSK3B); test: GSK3 binders on small-molecule microarrays, primary screen, biochemical, small-molecule microarray, 635 nm fluorescence, GSK3A (AID 1103); conditions: small-molecule microarray binding, fluorescence 635 nm; higher = more signal; also: the record names both GSK3A and GSK3B
[17] = biological target: Epidermal growth factor receptor (Homo sapiens) (UniProt P00533); test: EGFR binders on small-molecule microarrays, primary screen, biochemical, small-molecule microarray, 635 nm fluorescence (AID 1104); conditions: EGFR binding, higher = more signal;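 also: score merges 667 nm emission intensity with spot signal to noise over triplicate slides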
Epidermal growth factor receptor (Homo sapiens), sequence (P00533 whole entry, looked up): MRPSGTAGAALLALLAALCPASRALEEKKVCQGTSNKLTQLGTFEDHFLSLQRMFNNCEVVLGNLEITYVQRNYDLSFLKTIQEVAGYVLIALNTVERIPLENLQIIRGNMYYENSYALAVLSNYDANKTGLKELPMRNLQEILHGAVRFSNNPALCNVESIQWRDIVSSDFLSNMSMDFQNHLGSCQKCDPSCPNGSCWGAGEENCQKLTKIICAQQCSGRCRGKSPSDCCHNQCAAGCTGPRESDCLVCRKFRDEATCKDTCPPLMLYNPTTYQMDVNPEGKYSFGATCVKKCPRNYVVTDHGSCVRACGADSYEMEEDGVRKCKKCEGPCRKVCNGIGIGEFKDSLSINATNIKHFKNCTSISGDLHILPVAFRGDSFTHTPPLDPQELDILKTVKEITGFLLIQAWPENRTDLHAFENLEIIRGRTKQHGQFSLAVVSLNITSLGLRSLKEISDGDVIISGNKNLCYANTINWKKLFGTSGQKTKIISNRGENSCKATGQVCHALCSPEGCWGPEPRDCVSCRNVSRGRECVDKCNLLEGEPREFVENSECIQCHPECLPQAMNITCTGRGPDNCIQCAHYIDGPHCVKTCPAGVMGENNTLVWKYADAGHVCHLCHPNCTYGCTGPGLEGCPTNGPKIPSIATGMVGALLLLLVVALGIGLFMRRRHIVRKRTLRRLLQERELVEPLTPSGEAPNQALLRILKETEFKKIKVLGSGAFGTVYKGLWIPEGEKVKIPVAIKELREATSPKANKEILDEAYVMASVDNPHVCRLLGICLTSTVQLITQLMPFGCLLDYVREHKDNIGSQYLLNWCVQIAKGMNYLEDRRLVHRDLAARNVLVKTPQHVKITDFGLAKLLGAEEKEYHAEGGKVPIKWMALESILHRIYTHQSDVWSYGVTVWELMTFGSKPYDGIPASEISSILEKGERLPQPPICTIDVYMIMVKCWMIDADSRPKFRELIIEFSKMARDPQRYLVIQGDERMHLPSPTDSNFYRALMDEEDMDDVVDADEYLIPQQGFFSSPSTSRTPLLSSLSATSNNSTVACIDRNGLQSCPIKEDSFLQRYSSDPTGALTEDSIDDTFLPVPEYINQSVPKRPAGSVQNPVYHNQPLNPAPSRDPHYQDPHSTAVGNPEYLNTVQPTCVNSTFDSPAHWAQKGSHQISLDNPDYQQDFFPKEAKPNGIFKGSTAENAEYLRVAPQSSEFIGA

[18] = biological target: Follistatin-related protein 3 (Homo sapiens) (UniProt O95633); test: FSTL3 binders on small-molecule microarrays, primary screen, biochemical, small-molecule microarray, 635 nm fluorescence (AID 1105); conditions: FSTL3 binding, higher = more signal;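 also: score merges emission near 667 nm and signal to noise per printed spot across three slides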
Follistatin-related protein 3 (Homo sapiens), sequence (O95633 whole entry, looked up): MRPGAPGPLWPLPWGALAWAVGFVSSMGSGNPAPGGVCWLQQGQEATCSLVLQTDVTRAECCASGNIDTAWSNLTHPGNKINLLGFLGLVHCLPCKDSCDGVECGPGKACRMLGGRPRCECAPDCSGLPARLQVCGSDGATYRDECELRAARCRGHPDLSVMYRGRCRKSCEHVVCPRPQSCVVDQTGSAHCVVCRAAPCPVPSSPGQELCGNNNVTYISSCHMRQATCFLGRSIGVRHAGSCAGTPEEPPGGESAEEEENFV

[19] = biological target: Dickkopf-related protein 1 (Homo sapiens) (UniProt O94907); test: DKK1 binders on small-molecule microarrays, primary screen, biochemical, small-molecule microarray, 635 nm fluorescence scan (AID 1106); conditions: DKK1 binding, higher = more signal;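 also: score merges emission near 667 nm with signal to noise over three replicate slides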
Dickkopf-related protein 1 (Homo sapiens), sequence (O94907 whole entry, looked up): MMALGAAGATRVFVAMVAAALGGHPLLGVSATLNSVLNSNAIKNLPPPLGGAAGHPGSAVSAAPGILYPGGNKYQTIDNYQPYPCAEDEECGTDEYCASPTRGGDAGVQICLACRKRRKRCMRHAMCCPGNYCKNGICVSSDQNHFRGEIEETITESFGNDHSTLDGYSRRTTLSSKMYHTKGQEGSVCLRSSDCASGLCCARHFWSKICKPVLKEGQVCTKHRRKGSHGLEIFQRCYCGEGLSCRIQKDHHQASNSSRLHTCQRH

[20] = system: Inhibin beta A chain (activin A); test: INHBA (activin A) binders on microarrays, primary screen, biochemical, small-molecule microarray, 635 nm fluorescence scan (AID 1107); conditions: small-molecule microarray binding, higher = more signal;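 also: mouse activin A protein probed at 4.33 µg/mL on printed slides; score merges bound-protein fluorescence near 667 nm with spot signal-to-noise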

| Structure (SMILES) | composite z-score [1] | z-score [2] | z-score [3] | z-score [4] | composite z-score [5] | z-score [6] | composite z-score [7] | composite z-score [8] | composite z-score [9] | composite z-score [10] | composite z-score [11] | composite z-score [12] | composite z-score [13] | z-score [14] | composite z-score [15] | composite z-score [16] | composite z-score [17] | composite z-score [18] | composite z-score [19] | composite z-score [20] |
| --- | --- | --- | --- | --- | --- | --- | --- | --- | --- | --- | --- | --- | --- | --- | --- | --- | --- | --- | --- | --- |
| O=C1OCCC=C[C@H]2OC34C=CCN(c5ccc(Cl)cc5)C(=O)[C@H]3N(CCCCCCO)C(=O)[C@@H]4C12 (stereo not given in full) | 0.117 | 0.115 (inactive) | -1.1 (inactive) | -0.337 (inactive) | 0.455 | 1.78 (inactive) | -0.139 | -0.979 | -0.379 | -0.191 | 1.12 | -0.0366 | 0.499 | 0.189 (inactive) | -0.744 | -0.359 | -1.23 | -0.509 | -0.712 | -0.279 |
| CCN(CC)c1ccc(N2CC=CC34O[C@@H]5/C=C\CCC(C)OC(=O)C5[C@H]3C(=O)N(C(C)CO)[C@@H]4C2=O)cc1 (stereo not given in full) | 0.41 | 0.217 (inactive) | -1.41 (inactive) | -0.0932 (inactive) | -0.139 | 1.13 (inactive) | -0.149 | 0.07 | -0.419 | -0.206 | -0.516 | -0.47 | -0.514 | 0.0828 (inactive) | -0.408 | -0.189 | -0.455 | -0.159 | 0.492 | 1.5 |
| COCCCNC(=O)[C@@]1(Sc2ccc(C)cc2)CC(=O)N(C(C)C)[C@@H]1c1ccc(CO)cc1I | 1.31 | -0.436 (inactive) | -2.98 (inactive) | 0.445 (inactive) | 2.53 | -2.04 (inactive) | -0.0225 | -0.926 | -0.365 | -0.21 | 1.03 | -0.0358 | 0.836 | -2.25 (inactive) | -0.0668 | -0.0859 | -0.839 | -0.665 | -1.12 | 0.978 |
| O=C1[C@@H]2[C@@H](CC(COc3ccccc3)=C3[C@@H](CCc4ccccc4)OB(O)C[C@@H]32)C(=O)N1Cc1ccccc1 | -0.0537 | -0.402 (inactive) | -1.04 (inactive) | 0.297 (inactive) | 0.828 | -0.874 (inactive) | -0.274 | 0.204 | 0.359 | -0.116 | 0.393 | -0.185 | -0.23 | -0.74 (inactive) | 0.747 | 0.081 | 0.292 | 0.163 | 0.147 | 0.343 |
| C=CCN1C(=O)[C@]2(O[C@H](CCO)[C@@H]([Si](C)(C)c3ccc(OC)cc3)[C@@H]2C)c2cc(N3C(=O)COc4ccccc43)ccc21 | 1.53 | 1.81 (inactive) | 0.0538 (inactive) | 32.6 (active) | 1.29 | 1.64 (inactive) | -0.192 | 0.679 | 0.763 | -0.12 | 0.529 | -0.113 | 0.33 | -3.03 (inactive) | 0.74 | 0.195 | 0.0364 | 0.4 | -0.207 | 0.378 |
| CCOC(=O)C1=C[C@@H](c2ccccc2)N(S(=O)(=O)c2ccc(C)cc2)[C@H]1c1ccccc1 | 0.712 | -1.27 (inactive) | 0.517 (inactive) | 0.958 (inactive) | 0.91 | 0.6 (inactive) | -0.0113 | 0.0762 | 0.552 | -0.112 | 0.394 | 0.0612 | 0.753 | -0.924 (inactive) | -0.0005 | -0.193 | 0.0794 | -0.0021 | -0.399 | 1.46 |
| [N-]=[N+]=NCc1ccccc1[C@@H]1OC(c2ccc(OCCCO)cc2)=N[C@]1(Cc1ccccc1N=[N+]=[N-])C(=O)N1CCCCC1 | 1.38 | -0.0524 (inactive) | -1.17 (inactive) | 2.24 (inactive) | 3.18 | 0.379 (inactive) | 0.0216 | 0.345 | 0.921 | 0.706 | 0.785 | 0.561 | 0.321 | 0.327 (inactive) | 0.548 | 0.363 | 0.435 | 0.491 | -0.221 | 1.29 |
| C=CCC(OC(C)=O)[C@@H]1[C@@H](N(Cc2cc3ccccc3o2)C(=O)c2ccc(-c3ccccc3)cc2)c2cc(OCCCO)ccc2N1C(=O)Cc1ccc(OC)cc1 (stereo not given in full) | -0.826 | 0.21 (inactive) | 0.443 (inactive) | 0.945 (inactive) | -0.299 | -1.02 (inactive) | -0.0766 | 0.18 | -0.364 | -0.0353 | 0.104 | -0.102 | 0.0935 | -0.762 (inactive) | 0.247 | -0.744 | 0.0306 | 0.307 | 0.063 | 0.774 |
| C=CCNC(=O)[C@@H]1[C@H]2C(=O)O[C@H](c3ccccc3)[C@H](c3ccccc3)N2[C@H](c2ccc(O)cc2)[C@@]12C(=O)Nc1ccc(C#CCC(C(=O)OC)C(=O)OC)cc12 | 1.55 | 1.66 (inactive) | 0.918 (inactive) | 1.12 (inactive) | 2.32 | -0.311 (inactive) | 0.0539 | 0.482 | 0.387 | -0.187 | 0.445 | 0.0989 | 0.181 | 0.246 (inactive) | 0.242 | 0.958 | -0.0617 | 0.544 | 0.317 | 0.595 |
| CCOC(=O)C1=CC[C@@H](c2ccccc2)N(S(=O)(=O)c2ccc(C)cc2)[C@H]1c1cccc(OC)c1 | 1.06 | 0.498 (inactive) | 1.52 (inactive) | 2.05 (inactive) | 2.19 | -0.439 (inactive) | 0.116 | -0.266 | 0.618 | -0.0407 | 0.389 | 0.708 | 0.244 | -0.937 (inactive) | 0.425 | 0.897 | 0.197 | 0.549 | 0.135 | 0.949 |
